Pf Dd2 inh: blocks in vitro growth of P. falciparum Dd2; Potency, µM (highest dose often 28.9 µM), actives largely listed as inhibitors; P. falciparum Dd2 growth, SYBR Green, 72 h; 4.3% of 120,000 active; active = well fitted inhibition curve with a large enough effect; also: nearly all actives have a fitted effect of over 65% in size
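Readout: SYBR Green fluorescence, 485 nm excitation, 535 nm emission, after ~16 h lysis at 37C. Before that, Dd2-infected red cells (2.5% hematocrit) grew 72 h with compound, 29 uM top final concentration.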
A number is an active result; – = inactive; ! = a repeat was not active; [ ] = dose if it differs, or a comment. Shown is part of a subset that was picked to be rich in hits.

SMILES | Pf Dd2 inh
O=C(NCCc1ccccc1)c1ccc2c(c1)N(Cc1ccccc1F)C(=O)c1ccccc1S2=O (stereo unspecified) | –
O=C(c1ccc2c(c1)CC(=O)N2Cc1ccccc1)N1CCN(C2CCCCC2)CC1 | 1.41µM
CN(C)c1nc2c(c(=O)[nH]1)CCN(Cc1cc(F)ccc1F)CC2 | –[5.79 µM]
Cc1nc(-c2ccc(N(C)C)cc2)cc([C@H]2CN3CC[C@H]2C[C@@H]3CNC(=O)NC(C)C)n1 | –
CCC1CN(C(=O)N2CCC(C(=O)NCCc3ccc(C)cc3)CC2)c2ccccc2O1 (stereo unspecified) | –
COc1ccccc1N1CCN(CC(O)COc2cc(C)cc(C)c2)CC1 (stereo unspecified) | –
COc1ccc(N2Cc3c(ncnc3N3CCC(O)CC3)N(C)CC2=O)cc1 | –
CC1=C(C(=O)Nc2ccccc2)C(c2ccccc2Cl)n2ncc(C(=O)Nc3cccc(C)c3)c2N1 (stereo unspecified) | 3.2µM
O=C1NCC2(CCN(C(=O)c3ccc(C(F)(F)F)cc3)CC2)Oc2ccccc21 | –
Cc1nc(C2CCCCN2C(=O)c2ccco2)n[nH]1 (stereo unspecified) | –
Cc1noc(C)c1CC(=O)N1CC2CC(C1)[C@H]1CCCC(=O)N1C2 (stereo partly specified) | –
Cc1cccnc1C(C)NC(=O)C1(Oc2ccc(Cl)cc2)CCNCC1 (stereo unspecified) | –
COc1ccc(C(=O)NC(C(=O)NC(C)C(C)C)C2CCN(C(=O)c3ccc(C)cc3)CC2)cc1 (stereo unspecified) | 2.5µM
CCN1CCN(c2ncc3c(n2)CCN(Cc2cccc(F)c2F)C3)CC1 | –[5.79 µM]
COc1cc(C)c(-c2nc(CN3CCN(C)C(=O)C3)c(C)o2)cc1C | –
O=C(c1nc(-c2ccc(F)cc2)c2cnccn12)N1CCN(c2ncccn2)CC1 | –
CCC1Oc2ccc(NC(=O)Cc3ccc(F)cc3)cc2CN(Cc2ccc(Cl)cc2)C1=O (stereo unspecified) | –
Cc1ccc(CSc2nc3ccccc3c3nc(CCn4c(C)nc5ccccc54)nn23)cc1 | –
COc1ccc(N2CCN(C(=O)c3cn(C4CCCCC4)c(=O)c4c3c3ccccc3n4C)CC2)cc1 | 5µM
CN(C)C(=O)C1CCc2nnc(C3CCN(C(=O)c4ccc(Cl)cc4Cl)CC3)n21 (stereo unspecified) | –
CC(=O)N[C@@H]1CN(C(=O)CCc2c[nH]c3ccccc23)C[C@H]1CO | –
CC(=O)N1CCc2nc(C(C)C)nc(-c3ccc(O)cc3)c2CC1 | –
CCc1cccc(C)c1NC(=O)CN1C(=O)NC(c2ccc(Cl)cc2)C2=C1COC2=O (stereo unspecified) | –
c1cncc(-c2nc3ncccc3[nH]2)c1 | –
CC(C)(C)c1ccc(C(=O)N2CCCC(c3nc4c(nnn4Cc4cccc(F)c4)c(=O)[nH]3)C2)cc1 (stereo unspecified) | 1.58µM
SMILES | Pf Dd2 inh
O=Cc1ccccc1Oc1ccc(F)c(Cl)c1 | –
C=CCc1ccccc1OCC(O)CN1CCN(c2ccccc2)CC1 (stereo unspecified) | –
Cc1nnc2n1CCC(NC(=O)CCc1c[nH]c3ccccc13)CC2 (stereo unspecified) | –
CNC(C)c1ccccc1 (stereo unspecified) | –
O=C(c1cccc(-n2cnnc2)c1)N1CCCCCC1c1cccc(F)c1 (stereo unspecified) | –
CN(C)c1ccc(CN(C)C2CCc3ccccc32)cc1 (stereo unspecified) | –
NC(=O)C1CCN(C(=O)c2ccc3c(c2)N(Cc2cccc(Cl)c2)C(=O)c2ccccc2S3=O)CC1 (stereo unspecified) | –
CN1CCN(Cc2nc(C3(O)CCN(CC4CC4)CC3)cs2)CC1 | –
COc1ccccc1Nc1sc(C(=O)c2ccc(F)cc2)c(N)c1S(=O)(=O)c1ccc(C)cc1 | –
COc1ccc(C2=NOC3(CCN(Cc4cccnc4)C3)C2)cc1 (stereo unspecified) | –
Cn1cc(C(=O)N2CCN(c3cccc(Cl)c3)CC2)c(=O)c2cc(S(=O)(=O)N3CCCC3)ccc21 | –
Cc1ccc(C)c(NC(=O)NCC2CCOCC2)c1 | –
O=[S+]1([O-])NCC2(CCN(Cc3ccc(F)cc3)C2)Nc2ccccc21 (stereo unspecified) | –
CN(CCCNC(=O)c1cc2c(=O)n(C)c3ccccc3c2s1)Cc1ccccc1 | 10µM
COc1ccccc1-c1nnc([C@H]2CCN(Cc3ccc(C(=O)O)cc3)C2)o1 | –
COCC(=O)NC[C@@H]1C=C(C)[C@H](Cc2nc3ccc(C(=O)OC)cc3[nH]2)C[C@H]1C(C)C | 11µM
COc1ccc(-n2nc(C3CCN(Cc4ccc(C)cc4)CC3)[nH]c2=O)cc1 | 13µM!
CC1=C(C(=O)OC(C)C)C(c2ccc(C)cc2)N2C(CC(=O)N(C)Cc3ccco3)=CSC2=N1 (stereo unspecified) | –
CCCCc1cc(C[C@H]2CNCC[C@H]2CC(=O)N(C)Cc2ccccc2)no1 | 6.3µM
C=CCNC(=O)C(NC(=O)c1cccc(OC)c1)C1CCN(C(=O)C2CCCC2)CC1 (stereo unspecified) | –
CC1CCCN(Cc2nc3c(c(=O)n(C)c(=O)n3C)n2Cc2ccc(Cl)cc2)C1 (stereo unspecified) | –
CCOc1ccc(CC(=O)NC2CCCN(c3cc(-c4ccc(F)cc4)[nH]n3)C2)cc1OCC (stereo unspecified) | –
COc1ccc(-c2nnc([C@H]3CCN(Cc4cccc(C#N)c4)C3)o2)cc1 | 14µM
COc1ccc(CCNC(=O)c2ccc3c(c2)N(Cc2ccc(Cl)cc2)C(=O)c2ccccc2S3)cc1OC | 7.9µM
O[C@@H]1CN(Cc2ccc(-c3ccn[nH]3)o2)CC[C@H]1c1ccc2c(c1)OCO2 | –
SMILES | Pf Dd2 inh
Cc1ccc(Cn2cc(C(=O)c3ccc4c(c3)OCO4)c(=O)c3cc(C)ccc32)cc1 | 10µM
COc1ccc(CN2CCC3(CC(c4cccc(C(F)(F)F)c4)=NO3)C2)cc1 (stereo unspecified) | –
CCOCCOC1CCN(C(=O)c2c[nH]c3ccccc23)CC1 | –
CN1C(=O)[C@H]2CN(Cc3cccc(C#N)c3)C[C@H]2C1=O | –
CSc1ccc(-c2ccc3c(c2)C(=O)N2CCN(C(=O)CCC(=O)O)C[C@H]2C(=O)N3)cc1 | –
CCOC(=O)c1ccc(Nc2cc(-c3ccccc3)nc(C)n2)cc1 | –
N#Cc1cccc(CN2CCc3nc(C(=O)Nc4cccc(C(F)(F)F)c4)oc3CC2)c1 | –
CC(=O)Nc1ccc(Nc2ncnc3c2c(-c2ccccc2)cn3-c2ccccc2)cc1 | –
Cc1ccc(NC(=O)C2CC(=O)N(c3n[nH]c4cc(Br)ccc34)C2)c(C)c1 (stereo unspecified) | –
N#Cc1ccccc1CN1CCNc2nc(COc3ccccc3)n(Cc3ccccc3)c2C1=O | –
COCC(=O)N(C1CCOCC1)C1CCN(S(=O)(=O)c2cccnc2)CC1 | –
CC(C)c1nc2c(c(-c3ccc(O)cc3)n1)CCN(C(=O)c1ccc(F)cc1)CC2 | –
CCC(C)NC(=O)c1ccc2c(c1)N(Cc1ccccc1)C(=O)c1ccccc1S2 (stereo unspecified) | –
O=C(c1csc2c1CCCC2)N1CCCC(OCc2ccccn2)C1 (stereo unspecified) | –
O=C(CC[C@@H]1CNC(=O)[C@@H]2C[C@H](NC(=O)c3ccccc3)CN12)NCc1ccc(F)cc1 | –
COc1ccc(Cl)cc1NC(=O)C1CCN(c2nnc(C)c3c(C)n(-c4ccccc4)nc23)CC1 | –
Cc1ccc(-c2ncc[nH]2)o1 | –
O=C(c1cnccn1)N1CCC(N2C(=O)C(OCC3CC3)C23CCCCC3)CC1 (stereo unspecified) | –
O=C(NCc1ccccc1)c1ccc2nc(CCc3ccccc3)oc2c1 | –
C#CCNC(=O)C1CCc2nnc(-c3ccc(Cl)nc3)n21 (stereo unspecified) | –
